# From PubChem BioAssay
# Pf growth 48h = inhibits P. falciparum growth in the first generation, 48 h. P. falciparum luciferase growth in erythrocytes, 48 h. Potency, µM (top dose mostly 28.7 µM), inactives show top-dose activity change, negative = inhibition, actives largely listed as inhibitors. hit rate 5.9% among 310,000. AID 504832; active = well fitted inhibition curve with a large enough effect; inconclusive = small, poorly fitted or top-dose-only effect, or another doubt; inactive = no such curve, though single readings can be large or run the other way; note: potency is the fitted concentration of half-maximal effect; % is set by controls: 0 for no effect and ±100 for the full control effect
#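 Luciferase-expressing parasites in RBCs, 2% Hct / 0.1% parasitemia final; RPMI 1640 + 0.5% Albumax; 37 C, 5% CO2, one generation; luminescence read-out, lower signal = inhibition.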
# NS1 function inh = blocks influenza NS1 protein function; hit rate 0.4% among 270,000; Potency, µM (doses to about 46.1 µM), inactives show at the highest dose activity, positive = more growth; note: potency is the fitted concentration of half-maximal effect; actives are rising curves; nearly all actives have a fitted effect of over 50% in size
#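 Growth recovery, yeast-based: influenza A NS1 expressed in S. cerevisiae causes slow growth, and suppressors are detected by OD600. The parent strain without NS1 is used as positive control.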
# Pf growth 96h = P. falciparum growth inhibition at 96 hours; P. falciparum luciferase reporter growth, 96 h; Potency, µM (top dose mostly 28.7 µM), inactives show top-dose activity change, negative = inhibition, usual class: inhibitors; hit rate 6.9% among 320,000; AID 504834; active = well fitted inhibition curve with a large enough effect; inconclusive = small, poorly fitted or top-dose-only effect, or another doubt; inactive = no such curve, though single readings can be large or run the other way; note: potency is the fitted concentration of half-maximal effect; % is set by controls: 0 for no effect and ±100 for the full control effect
#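 Delayed-death screen, second-generation endpoint: infected erythrocytes, 2% hematocrit, 0.05% parasitemia final; 96 hours at 37 C, 5% CO2; luciferase detection reagent; luminescence decrease equals reduced growth.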
# SARS PLP yeast = inhibitors of SARS-CoV papain-like protease in yeast. S. cerevisiae expressing SARS-CoV PLpro, growth rescue. Potency, µM (doses to about 32.9 µM), inactives show top-dose activity, positive = growth rescue, usual class: activators. hit rate 0.19% among 330,000; note: potency is the fitted concentration of half-maximal effect; 0% is about no effect; nearly all actives have a fitted effect of over 55% in size
# CHX counter = affects cycloheximide protein synthesis inhibition readout, counter-screen; cell reporter, cycloheximide protein synthesis inhibition counterscreen; max response, %; hit rate 12% among 300,000; in the data active = max response mostly above about 13%, no sharp cut-off; inactive = mostly below about 14%; note: read at 38.3 µM for the half of the compounds with a filed dose; 0% is about no effect
# Shiga inhibitor = blocks Shiga toxin action in Vero cells; inhibition, % at 38.7 µM; Vero cells, Shiga toxin protein synthesis inhibition reporter; hit rate 9.2% among 290,000; in the data active = inhibition mostly above about 28%, no sharp cut-off; inactive = mostly below about 43%; note: 0% is about no effect
# Active calls of the source: *; ? = inconclusive; · = not tested or not shown. Shown are actives, neighbours in structure and some others; about 21% of the full set was active somewhere. Unless noted, calls come from the whole dose curve.
SMILES,Pf growth 48h,NS1 function inh,Pf growth 96h,SARS PLP yeast,CHX counter,Shiga inhibitor
CCCOC(=O)Nc1cc(OC)ccc1[N+](=O)[O-],34%,·,-7%,-3%,25*,23
COCCNc1nnc(SCC(=O)Nc2sc3c(c2C(=O)c2ccccc2)CCCC3)s1,?,6%,9.3µM*,-41%,-1,-6
Cc1cc(C)cc(NC(=O)Nc2ccc(N3CCCCC3)cc2)c1,86%,-2%,37%,-2%,38*,27
COC(=O)c1ncccc1SC,36%,17%,8%,10%,-2,6
Cc1c(C)n(CCc2ccccc2)c2ncnc(NCCCN(C)C)c12,?,8%,?,2%,18,28*
CSCC[C@H](N)C(=O)N[C@@H](CCC(=O)O)C(=O)N[C@H](C(=O)NCC(=O)N[C@@H](Cc1c[nH]c2ccccc12)C(=O)N[C@@H](Cc1ccc(O)cc1)C(=O)N[C@@H](CCCNC(=N)N)C(=O)N[C@@H](CO)C(=O)N1CCC[C@H]1C(=O)N[C@@H](Cc1ccccc1)C(=O)N[C@@H](CO)C(=O)N[C@@H](CCCNC(=N)N)C(=O)N[C@H](C(=O)N[C@H](C(=O)N[C@@H](Cc1cnc[nH]1)C(=O)N[C@@H](CC(C)C)C(=O)N[C@@H](Cc1ccc(O)cc1)C(=O)N[C@@H](CCCNC(=N)N)C(=O)N[C@@H](CC(N)=O)C(=O)NCC(=O)N[C@@H](CCCCN)C(=O)O)C(C)C)C(C)C)C(C)C,·,·,·,·,-4,-4
O=C(COc1ccccc1F)Nc1ccc(S(=O)(=O)Nc2nccs2)cc1,3%,4%,-9%,11%,-8,-7
C[C@H](CO)N1C[C@H](C)[C@H](CN(C)Cc2ccncc2)Oc2ccc(NC(=O)Nc3ccc(C(F)(F)F)cc3)cc2CC1=O,·,·,·,4%,·,·
Cc1cc(C)n(-c2ccc(NC(=O)C3CCCCN3C(=O)c3sccc3C)cc2)n1 (stereo not given),-11%,-3%,15µM*,3%,4,-25
COc1ccc(N2CCN(C(=O)c3ccc4c(c3)[nH]c(=S)n3c5ccccc5nc43)CC2)cc1,-12%,·,13%,-1%,-1,17
O=C(CSc1nc2ccccc2[nH]1)NCc1ccccc1,28%,13%,?,8%,36*,68*
COc1ccc(N2CCN(c3cc(C)c4ccccc4n3)CC2)cc1,2%,·,10%,-7%,7,2
COCCNC(=O)CN(C(=O)Cn1nnc2ccccc21)c1ccc(F)c(Cl)c1,18%,3%,10µM*,11%,-2,-18
Cc1cccc(N2CCN(C(=O)c3cccc(S(=O)(=O)N4CCCCC4)c3)CC2)c1C,·,·,·,0%,·,·
COc1cccc(C(=O)Nc2sc(C(C)C)cc2C(N)=O)c1OC,?,-152%,13µM*,-4%,-2,-5
COc1ccccc1NCC(=O)N/N=C/c1sccc1C,26%,0%,1%,0%,30,27
CSc1nnc(NC(=O)c2ccc3c(c2)OCO3)s1,147%,-4%,264%,-4%,48*,69*
CCc1ccccc1N(CC(=O)NC(C)(C)CC)C(=O)CCC(=O)Nc1nccs1,?,8%,?,4%,-1,-9
O=C(NCCOC(=O)c1ccc(S(=O)(=O)N2CCOCC2)cc1)c1cccnc1,1%,-8%,2.3µM*,3%,-3,-5
Clc1ccc(/C=C/c2nc3ccccc3[nH]2)c(Cl)c1,9%,-165%,-70%,-46%,-1,15
Cc1ccc(-c2nc(CS(=O)CC(=O)NCCCN3CC(C)CC(C)C3)c(C)o2)cc1 (stereo not given),·,?,?,2%,-6,-15
Cc1nc(CN(C)C(=O)c2ccccc2OC2CCN(S(C)(=O)=O)CC2)cs1,-1%,-2%,3%,1%,5,-1
COc1ccc(-c2cn(CCC(=O)NCc3ccc(C)cc3)c(CCN)n2)cc1,?,·,?,-15%,·,·
CCOc1ccc(NC(=O)N2CCN(c3nc4ccccc4s3)CC2)cc1,?,-7%,·,-8%,1,23
CC1NC(=S)N(C2CCCCC2)C1=O (stereo not given),29%,·,4.7µM*,2%,5,19
SMILES,Pf growth 48h,NS1 function inh,Pf growth 96h,SARS PLP yeast,CHX counter,Shiga inhibitor
CC(C)CSc1oc(-c2ccco2)nc1S(=O)(=O)c1ccccc1,-25%,-3%,-2%,-7%,1,-10
O=C(O)c1cc(N/N=C/c2cccc3ccccc23)ccc1Cl,215%,14%,63%,2%,103*,114*
COc1ccccc1NC(=O)COc1ccccc1C(=O)c1cnn(-c2ccccc2)c1,90%,7%,?,8%,47*,24
O=C(CNc1ccccc1)N/N=C/c1cn(-c2ccccc2)nc1-c1ccccc1,12µM*,22%,?,6%,9.7*,54
CC(C)N1C(=O)CC(Nc2ccc(N3CCOCC3)cc2)C1=O (stereo not given),·,-2%,68%,-8%,39*,30
COc1cc(NCC(=O)Nc2cccc(S(=O)(=O)N3CCCCC3)c2)cc(OC)c1OC,1.9µM*,·,?,-2%,·,·
CCC(=O)Nc1cccc(SC)c1,9%,-6%,7%,0%,-1,3
COc1cc(NC(=O)Cc2ccccc2)cc(OC)c1,·,2%,14%,2%,0,-8
Cc1cc(C)nc(SCc2nnc(SCC(=O)N3CCCc4ccccc43)o2)n1,-21%,-14%,1.5µM*,6%,0,23
C[n+]1cc[nH]c1SCC(=O)c1ccccc1,·,-4%,9%,6%,37*,58
CCn1c(SCC(=O)N2CCCCC2C)nc2c1c(=O)n(C)c(=O)n2C (stereo not given),-19%,5%,-4%,-3%,-2,-7
CC(Nc1nc(-c2cccnc2)nc2ccccc12)c1ccc(F)cc1 (stereo not given),4.7µM*,-56%,6.6µM*,-66%,-2,1
Cc1cc(C)c(CN2CCC(CO)(CCOc3ccccc3)CC2)cc1C,6.6µM*,0%,0%,1%,0,-17
CC(C)Cc1nnc(NC(=O)CSc2nc(-c3ccccc3)cc(=O)[nH]2)s1,14%,·,5%,6%,35,-9
CC[C@H](C)[C@H](NC(=O)[C@H](Cc1ccc(O)cc1)NC(=O)[C@H](Cc1cnc[nH]1)NC(=O)[C@H](CCCNC(=N)N)NC(=O)[C@H](CC(C)C)NC(=O)[C@H](C)NC(=O)[C@H](CO)NC(=O)[C@H](Cc1ccc(O)cc1)NC(=O)[C@H](Cc1ccc(O)cc1)NC(=O)[C@H](CCCNC(=N)N)NC(=O)[C@H](C)NC(=O)[C@H](CC(C)C)NC(=O)[C@H](CC(=O)O)NC(=O)[C@H](CCC(=O)O)NC(=O)[C@H](C)NC(=O)[C@@H]1CCCN1C(=O)[C@H](C)NC(=O)[C@H](CC(=O)O)NC(=O)[C@H](CCC(=O)O)NC(=O)CNC(=O)[C@@H]1CCCN1C(=O)[C@H](CC(N)=O)NC(=O)[C@H](CC(=O)O)NC(=O)[C@@H]1CCCN1C(=O)[C@H](CCCCN)NC(=O)[C@H](CO)NC(=O)[C@@H]1CCCN1C(=O)[C@@H](N)Cc1ccc(O)cc1)C(=O)N[C@@H](CC(N)=O)C(=O)N[C@@H](CC(C)C)C(=O)N[C@@H](CC(C)C)C(=O)N[C@H](C(=O)N[C@@H](CCCNC(=N)N)C(=O)N1CCC[C@H]1C(=O)N[C@@H](CCCNC(=N)N)C(=O)N[C@@H](Cc1ccc(O)cc1)C(N)=O)[C@@H](C)O,·,·,·,·,41,14
COc1cc(C(=O)N/N=C/c2sccc2C)cc(OC)c1OC,-13%,·,-13%,-1%,-2,26
Cc1nn(C)cc1C(C)Nc1nc2nonc2nc1N1CCCCC1 (stereo not given),19%,1%,288%,5%,-1,-10
COc1ccc(NC(=O)c2ccc3nccnc3c2)cc1,408%,-4%,-3%,-18%,37*,88*
O=C(CC1C[C@H](C(=O)N2CCCCC2)[C@@]2(CCc3ccccc3)c3[nH]c4ccccc4c3CCN2C1=O)NCCCn1ccnc1 (stereo not given in full),·,·,·,0%,·,·
O=C(NC(=S)Nc1nc2ccccc2s1)c1ccco1,200%,-3%,48%,-6%,35*,30*
Nc1cccc2c1C(=O)N(C(=O)/C=C/c1cccc(Br)c1)C2=O,16%,-34%,30%,-2%,40*,43*
O=C(Cc1ncc(C(F)(F)F)cc1Cl)NCCc1ccccc1,336%,·,44%,0%,-1,17
COc1cccc(-c2nnc3n2N=C(C(C)(C)C)CS3)c1,?,-96%,13µM*,3%,-2,-21
Cc1cc(C)n(CCc2nc(-c3cccs3)cs2)n1,7%,-3%,4%,23%,12,40*
